Test [1] deals with Pyruvate kinase PKM (Homo sapiens) (UniProt P14618). The experiment in a line: qHTS Assay for Inhibitors of Human Muscle Pyruvate Kinase (AID 958). The procedure, abridged:
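Enzyme was run at intermediate activity so both inhibitors and activators could be detected. ATP formed from ADP and PEP by 0.1 nM human PKM2 during a 1 h room-temperature incubation was quantified by coupled luciferase luminescence.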
Background: Quantitative high-throughput screening tests each substance at several concentrations.

Test [2] addresses Pyruvate kinase (Leishmania mexicana) (UniProt Q27686). The experiment in a line: qHTS Validation Assay for Activators of Leishmania Mexicana Pyruvate Kinase (AID 959). The procedure, abridged: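 Pyruvate kinase activity of E451W LmPYK (0.2 nM) was followed as ATP output after 1 h at room temperature with 0.5 mM PEP and 0.1 mM ADP, detected by PKLight luminescence.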
Test [3] deals with Alpha-galactosidase (Coffea arabica) (UniProt Q42656). The test can be described thus: Counterscreen for Glucocerebrosidase Inhibitors: qHTS Assay for Coffee Bean alpha-Galactosidase at pH 4.5 (AID 957). Further: series mostly up to about 77 µM. The procedure, abridged:
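AC50 values derive from Hill-equation modeling of concentration-response data, normalized to no-enzyme and full-activity controls. The pH 4.5 citrate assay used 2 nM coffee bean enzyme and 80 uM fluorogenic substrate for 20 min.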
In general terms: Counterscreens check selectivity or assay interference.

A short description of test [4]: MultiTox-Fluor Cytotoxicity Assay - LYMP1-002 - Live Cells (AID 955). Further: potency means the concentration at half of the fitted maximal effect. The procedure, abridged:
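Cytotoxicity in the human lymphoblastoid line LYMP1-002 is measured as loss of live-cell protease activity after 16 h treatment in complete culture medium. AC50 is derived from Hill-equation fits of qHTS concentration-response data.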

The nature of test [5]: MultiTox-Fluor Cytotoxicity Assay - LYMP1-002 - Dead Cells (AID 960). Further: nearly all actives have a fitted effect of over 60% in size. Further: potency means the concentration at half of the fitted maximal effect. In short, it runs like this: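 Acute cytotoxicity in a human lymphoblastoid line is scored as rising dead-cell protease signal after 16 hr exposure at 37 C, measured fluorometrically (485/520).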
The nature of test [6]: MultiTox-Fluor Cytotoxicity Assay - LYMP1-003 - Dead Cells (AID 961). Further: nearly all actives have a fitted effect of over 70% in size. Further: potency means the concentration at half of the fitted maximal effect. In short, it runs like this: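 LYMP1-003 human lymphoblastoid cells (2500/well) exposed to compound 16 h at 37 C in complete medium; dead-cell protease read with bis-AAF-R110 fluorescence (Ex/Em 485/520) after 60 min at room temperature. Normalized to DMSO and 15 uM tetraoctylammonium bromide; AC50 from Hill fit.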

Test [7] is described as follows: MultiTox-Fluor Cytotoxicity Assay - LYMP1-003 - Live Cells (AID 962). Further: potency means the concentration at half of the fitted maximal effect. The procedure, abridged:
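Cells plated at 2500 per well and incubated 5 hr; compounds added and incubated 16 hr at 37 C; MultiTox-Fluor reagent added for 60 min at room temperature; fluorescence of liberated AFC measured at 405/510 nm.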

Test [8] can be described thus: Cell Viability - LYMP1-003 - Assay at 24 hr (AID 963). Further: potency means the concentration at half of the fitted maximal effect. The procedure, abridged: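 Acute toxicity in LYMP1-003 lymphoblastoid cells: 24 hr compound treatment at 37 C, ATP measured with CellTiter-Glo after 30 min at room temperature. AC50 derived by fitting the Hill equation to qHTS titrations.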
Test [9] is described as follows: Cell Viability - LYMP1-003 - Assay at 40 hr (AID 964). Further: nearly all actives have a fitted effect of over 60% in size. Further: potency means the concentration at half of the fitted maximal effect. The procedure, abridged:
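This qHTS cytotoxicity screen treats human lymphoblastoid cells (LYMP1-003) with compounds for 40 hr and quantifies cellular ATP via luciferase luminescence.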

Where “and” joins values, the source holds several entries; their conditions need not be identical. Equal values may be shown once. Inconclusive results are not listed. Some structures have more than one record in an assay (separate samples or runs), and their calls can disagree. Calls of active or inactive are those of the source. The call rests on the fitted dose curve; in most records, active means well fitted curve in the direction sought with a large enough effect; inconclusive means small, poorly fitted or top-dose-only effect, or another doubt; inactive means no such curve, though single readings can be large; an effect the other way counts as inactive or inconclusive.

Sequence of Pyruvate kinase (Leishmania mexicana) (Q27686 2-499 E452W): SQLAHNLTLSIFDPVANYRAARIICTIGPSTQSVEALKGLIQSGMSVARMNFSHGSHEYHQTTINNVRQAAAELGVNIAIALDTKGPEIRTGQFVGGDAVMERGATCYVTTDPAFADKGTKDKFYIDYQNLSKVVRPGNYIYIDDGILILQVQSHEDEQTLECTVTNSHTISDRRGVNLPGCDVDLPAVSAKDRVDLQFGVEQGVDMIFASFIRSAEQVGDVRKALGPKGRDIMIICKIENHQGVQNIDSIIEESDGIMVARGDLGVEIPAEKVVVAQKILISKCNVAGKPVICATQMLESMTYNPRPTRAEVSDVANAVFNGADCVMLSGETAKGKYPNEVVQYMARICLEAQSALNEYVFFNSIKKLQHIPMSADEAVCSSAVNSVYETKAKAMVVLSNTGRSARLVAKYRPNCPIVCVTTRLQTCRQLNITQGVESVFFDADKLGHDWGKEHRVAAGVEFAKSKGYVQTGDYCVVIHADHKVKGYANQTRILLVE
Sequence of Alpha-galactosidase (Coffea arabica) (Q42656 whole entry, looked up): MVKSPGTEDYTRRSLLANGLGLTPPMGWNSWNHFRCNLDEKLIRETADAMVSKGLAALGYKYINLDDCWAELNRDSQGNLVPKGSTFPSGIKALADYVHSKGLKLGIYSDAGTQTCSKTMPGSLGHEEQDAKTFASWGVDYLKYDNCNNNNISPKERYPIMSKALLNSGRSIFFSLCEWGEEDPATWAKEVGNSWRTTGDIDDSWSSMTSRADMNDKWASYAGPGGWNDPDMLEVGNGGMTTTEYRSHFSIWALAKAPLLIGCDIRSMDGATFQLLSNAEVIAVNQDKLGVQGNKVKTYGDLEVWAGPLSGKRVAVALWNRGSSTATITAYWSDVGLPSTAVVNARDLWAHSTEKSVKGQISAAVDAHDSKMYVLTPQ
Sequence of Pyruvate kinase PKM (Homo sapiens) (P14618 whole entry, looked up): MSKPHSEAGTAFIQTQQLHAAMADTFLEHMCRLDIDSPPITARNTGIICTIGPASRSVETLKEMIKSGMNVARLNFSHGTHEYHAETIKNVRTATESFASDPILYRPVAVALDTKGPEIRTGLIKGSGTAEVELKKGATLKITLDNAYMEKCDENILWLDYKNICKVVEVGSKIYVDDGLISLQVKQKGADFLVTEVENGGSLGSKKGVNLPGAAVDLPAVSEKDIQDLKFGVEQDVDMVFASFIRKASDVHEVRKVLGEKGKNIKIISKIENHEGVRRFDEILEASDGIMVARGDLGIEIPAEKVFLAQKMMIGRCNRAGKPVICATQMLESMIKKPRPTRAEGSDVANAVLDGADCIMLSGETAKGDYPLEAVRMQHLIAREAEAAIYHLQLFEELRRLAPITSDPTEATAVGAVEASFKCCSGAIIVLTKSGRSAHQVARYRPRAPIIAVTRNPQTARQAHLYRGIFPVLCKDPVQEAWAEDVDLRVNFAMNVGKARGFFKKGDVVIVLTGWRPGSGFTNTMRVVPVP

With `O=c1c2ccccc2[se]n1-c1ccccc1`, in [1], the Potency was 10 µM (active). The Potency entry in [2] was “inactive”.

With `CN1CCC(c2c[nH]c3ccc(O)cc23)CC1`, the result in test [3] was inactive.

In the case of `C[C@H](N)CN1CCc2ccc(Br)cc21`, the result in test [3] was inactive.

Regarding `O=[N+]([O-])c1ccc(F)c([N+](=O)[O-])c1`, the Potency result in test [4], in test [5], in test [6], in test [7], in test [8] and in test [9] was “inactive” in each case.

With `Oc1cc(Cl)c(Cl)cc1Cl`, the Potency entry in test [4], in test [5], in test [6], in [7], in test [8] and in test [9] was “inactive” throughout.

On to `CC(C)Nc1ccc(Nc2ccccc2)cc1`, for which the Potency is 25.1 µM (active) in test [4]; 25.1 µM (active) in test [6]; 50.1 µM (active) in test [7]; 50.1 µM (active) in test [8]; 31.6 µM (active) in test [9].

On to `COc1ccc2c(c1OC)C(=O)OC2C1c2cc3c(cc2CCN1C)OCO3` (centres undefined), for which the Potency result in [4], in test [5], in test [6], in test [7], in test [8] and in test [9] was “inactive” each time.

As for `C=CCN=C=S`, the Potency result in test [4], in test [5], in [6], in test [7], in test [8] and in test [9] was “inactive” in each case.

Turning to `CC(C)(C)c1cc(O)ccc1O`, the Potency result in test [4], in test [5], in test [6], in [7], in test [8] and in test [9] was “inactive” throughout.

`ClC=C(Cl)Cl`: the Potency entry in test [4], in test [6], in test [7], in test [8] and in test [9] was “inactive” throughout.

As for `CCCCCl`, the Potency entry in [4], in [5], in test [6], in test [7], in [8] and in test [9] was “inactive” in each case.

Take `Clc1ccc(N2C[C@H]3CC[C@@H](C2)N3)nn1`: the call in [3] was inactive.

Consider `COC1=CC(=O)O[C@@H](/C=C/c2ccccc2)C1`, for which the Potency entry in [4], in test [5], in [6], in [7], in test [8] and in test [9] was “inactive” in each case.

For the compound `CCOC(=O)c1ccccc1C(=O)OCC`, the Potency result in test [4], in test [5], in [6], in test [7], in [8] and in test [9] was “inactive” each time.

As to `[Cl-].[Cl-].[Hg+2]`, the Potency in [4] was 10 µM (active); in test [7] it was 15.8 µM (active); in test [8] it was 7.94 µM (active); in [9] it was 1 µM (active).

Turning to `C[N+]1(C)CCN(c2ccccc2)CC1`, in test [3], the call was inactive.

As to `[O]=[Cr](=[O])([OH])[O][Cr](=[O])(=[O])[OH]`, the Potency entry in test [4], in test [5], in test [6] and in [7] was “inactive” in each case. Further, the Potency result is “inactive and 39.8 µM (active)” in [8]; “inactive and 39.8 µM (active) and 25.1 µM (active)” in test [9].

Turning to `S=C=S`, the Potency entry in test [4], in [5], in test [6], in [7], in [8] and in test [9] was “inactive” each time.

Turning to `NCCc1ccc(S(=O)(=O)F)cc1`, the compound was classed as inactive in test [3].

`NC(=O)COc1c(F)cc(SCCNS(=O)(=O)c2ccccc2)cc1F`: the compound was classed as inactive in test [3].

Take `C[N+](C)(C)CC#CCN1CCCC1=O`: the outcome in [3] was inactive.

For `CCCn1c(=O)c2[nH]c(C3CCCC3)nc2n(CCCOC(=O)c2ccc(S(=O)(=O)F)cc2)c1=O`, the outcome in test [3] was inactive.

For `O=C1C2CC=CCC2C(=O)N1SC(Cl)(Cl)Cl` (centres undefined), the Potency in test [4] was 6.31 µM (active) and 5.01 µM (active); in test [5] it was 5.01 µM (active); in test [6] it was 10 µM (active) and 7.94 µM (active); in test [7], 12.6 µM (active) and 10 µM (active); in test [8], 12.6 µM (active); in [9], 20 µM (active).

`CCCCCCCCOC(=O)c1ccccc1C(=O)OCCCCCCCC`: the Potency result in test [4], in [5], in [6], in [7], in test [8] and in [9] was “inactive” throughout.

In the case of `O=S1(=O)N(CCN2CC=C(c3c[nH]c4cc(F)ccc34)CC2)c2cccc3c2N1CCC3`, in test [3], the result was inactive.

As for `Nc1ccc(CCN2CCN(c3cccc(C(F)(F)F)c3)CC2)cc1`, the result in test [3] was inactive.

Take `Clc1ccccc1Cl`: the Potency entry in test [4], in [5], in test [6], in [7], in [8] and in test [9] was “inactive” each time.

Consider `N#CC(C#N)=Cc1cc(O)c(O)c(O)c1`, for which, in test [3], the outcome was inactive.

With `N[C@@H](Cn1oc(=O)[nH]c1=O)C(=O)O`, the compound was classed as inactive in test [3].

`O=C1CCO1`: the Potency entry in test [4], in test [5], in test [6], in test [7], in [8] and in test [9] was “inactive” in each case.

For the compound `C[C@]12CCC(=O)C[C@@H]1CC[C@@H]1[C@@H]2CC[C@]2(C)[C@@H](O)CC[C@@H]12`, the Potency result in test [4], in [6], in test [7], in [8] and in test [9] was “inactive” throughout.

As to `O=C(O)c1cc[c]([Hg][Cl])cc1`, the Potency entry in test [2] was “inactive”.

For `CN(N=O)c1cc(O)ccc1O`, in [2], the Potency was 3.16 µM (active).
